Holding throughout (assay): NCI-60 one-dose screen, 48 h (100 = growth as untreated, 0 = no growth, -100 = all killed)
Holding throughout (conditions): 10 µM unless noted

Assay [1] concerns SR leukemia.
The test system of assay [2] is RPMI-8226 leukemia.
In assay [3] the test system is OVCAR-8 ovarian.
Assay [4] relates to OVCAR-4 ovarian.
Assay [5] deals with SK-OV-3 ovarian.
The subject of assay [6] is IGROV1 ovarian.
Assay [7] has as its system OVCAR-3 ovarian.
Assay [8] relates to HS 578T breast.
Assay [9] concerns NCI/ADR-RES ovarian.
The test system of assay [10] is OVCAR-5 ovarian.

SMILES strings stand for the structures. Compounds without any hit were thinned out: in the full panel of roughly 83,000, 20% have a hit.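 For each line, cells grew in 96-well plates with the test compound present at a single concentration for 48 hours.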 Values without a mark were called inactive. Active and inactive are the calls of the source. Rule for the calls: active = growth percent below 10; inactive = the rest.

Turning to `COc1ccc(-c2c(-c3cc(OC)c4c(c3)OCO4)noc2N)cc1`, the growth was -7.43% (active) in assay [1]; 23.8% in [2]; 9.5% (active) in assay [3]; 34.4% in assay [4]; 4.02% (active) in assay [5]; 14.6% in assay [6]. For the same compound, the results for the growth in assay [7], in [8] and in assay [9] were -47.3% (active), 28% and 13.8%, respectively.

For the compound `Clc1cccc(-c2cc(-c3ccc4c(c3)OCCO4)[nH]n2)c1`, the growth is 29.3% [25 µM] in [1]; 21.4% [25 µM] in assay [2]; 37% [25 µM] in [10]; 68.3% [25 µM] in assay [4]; 45.6% [25 µM] in [5]; 39.9% [25 µM] in [6]. Further, the growth in assay [7] was 12.8% [25 µM]; in assay [8], 47% [25 µM]; in [9], 3.35% [25 µM] (active).

For the compound `COc1ccc(C(=O)c2cc(OC)c3c(c2)OCO3)cc1O`, the growth in assay [1] was 9.89% (active); in assay [2] it was 24.7%; in assay [3], 17.8%; in assay [4] it was 37.7%; in assay [5], 8.88% (active); in assay [6], 27.9%. The growth in assay [7] was -41.7% (active); in assay [8], 12.2%; in assay [9], 2.68% (active).

As for `CCCCCCCCCCCCCCCCNC(=O)OC(C)C`, the growth is 1.69% (active) in [1]; 80.1% in [2]; 63.8% in [3]; -39.2% (active) in [4]; 69.7% in assay [5]; 19.5% in assay [7]. The growth was 78.2% in assay [8] and 65.9% in assay [9].

`CCN(CC)CCCNc1nccc2ccc(Cl)cc12`: the growth in [1] is 94.3%; in [2], 101%; in assay [10] it was 92%; in assay [4], 108%; in [5], 100%; in assay [6], 118%. The growth is 105% in assay [7], 109% in assay [8] and 105% in assay [9].

Consider `Cc1nc2cncc(C#Cc3cncc(C(=O)Nc4ccc(CN5CCN(C)CC5)c(C(F)(F)F)c4)c3)c2nc1C`, for which the growth in [1] is 19.7%; in assay [2], 8.79% (active); in [3] it was 24.6%; in assay [10], 10.5%; in assay [5], -26.8% (active); in assay [6], -5.34% (active). Further, the growth in assay [7] was 25.9%; in assay [8], -9.83% (active); in assay [9], 18.5%.

As to `CC(C)OC(=O)N1CCOCC1`, the growth was 109% in assay [1]; 107% in [2]; 95.6% in assay [3]; 95.5% in [4]; 98.1% in assay [5]; 115% in [7]. Moreover, the growth in [8] was 97.5%; in assay [9], 108%.

Consider `COc1ccc2cc(-c3ccc(-c4ccc(C(=N)N)cc4)s3)ccc2c1`, for which the growth is 30.4% in assay [1]; 91% in assay [2]; 101% in assay [3]; 103% in assay [10]; 69.6% in [6]; -15.4% (active) in [7]. The growth is 105% in [8] and 106% in assay [9].

For `CCOC(=O)CN1/C(=N/c2sc3c(c2C(=O)OCC)CCN(C(=O)OCC)C3)SC(=O)/C1=C\C(=O)OC`, the growth in [1] is 29.8%; in assay [2], -28.8% (active); in assay [10], 89.9%; in assay [4], 86.8%; in assay [5], 111%; in [6], 92.1%. For the same compound, the growth in assay [7] is 92.1%; in [8] it was 82.7%; in [9], 87%.

Take `COc1cc(C2C3=C(COC3=O)Nc3cc4c(cc32)OCO4)cc2c1OCO2` (stereo not drawn): the growth in [1] is -0.432% (active); in [2], 21.9%; in assay [3], 14.3%; in assay [4], 51.9%; in [5] it was 12.8%; in assay [6], 23.6%. Further, the results for the growth in assay [7], in assay [8] and in assay [9] were -45.3% (active), 14.6% and 9.84% (active), respectively.

With `COc1ccc2c(c1)OC1=C(C(=O)OC1)C2c1cc(OC)c2c(c1)OCO2` (stereo not drawn), the growth in assay [1] was -7% (active); in assay [2], 28.3%; in [3], 20.2%; in [4] it was 39.8%; in assay [5] it was 8.55% (active); in [6] it was 21.1%. For the same compound, the growth was -51.3% (active) in assay [7], 14.9% in assay [8] and 13.6% in assay [9].

In the case of `COc1cc(C2CC(c3ccc4c(c3)OCO4)=NN2C=O)cc(OC)c1OC` (stereo not drawn), the growth in assay [1] was 33.5%; in [2], 52.8%; in [3] it was 53.9%; in [4], 57.7%; in [5], 24.7%; in assay [7], -29% (active). Also, the growth in assay [8] is 8.51% (active); in assay [9] it was 15.5%.

As to `O=c1[nH]c(-c2ccccc2)nc(CN2CCCCC2)c1O`, the growth in assay [1] was 85.1%; in assay [2], 97.6%; in assay [3], 107%; in assay [10], 110%; in assay [5], 114%; in assay [6] it was 128%. Also, the figures for the growth in assay [7], in assay [8] and in assay [9] were 110%, 104% and 100%, respectively.

For `COc1cc(NCCCCCN)c2ncccc2c1`, the growth is 70.6% in assay [1]; 88.8% in [2]; 100% in assay [3]; 86.8% in assay [4]; 109% in assay [5]; 98% in assay [6]. The growth in assay [8] is 113%; in assay [9], 109%.

In the case of `COc1ccc(-c2cn(-c3cccc(C(=O)/C=C/c4cc(OC)c(OC)c(OC)c4)c3)c(=O)[nH]2)cc1OC`, the growth is 6.01% (active) in [1]; 6.95% (active) in assay [2]; 64.9% in assay [3]; 93.6% in assay [10]; 82.7% in assay [5]; 98.2% in [7]. For the same compound, the growth is 87.9% in assay [8] and 90.7% in [9].

Consider `NC(=O)c1c(NC(=S)Nc2ccc(OC(F)(F)F)cc2)sc2c1CCC1(C2)OCCO1`, for which the growth in [1] was 92.1%; in [2] it was 93.2%; in [10], 91.9%; in [4] it was 95.3%; in assay [5], 89.9%; in [6], 96.3%. Moreover, the growth in assay [7] was 109%; in assay [8], 79.5%; in [9], 98.9%.

Consider `COC(OC)c1ccccc1`, for which the growth was 93.9% in [1]; 121% in assay [2]; 107% in [10]; 110% in assay [4]; 99.2% in [5]; 101% in [6]. Moreover, the growth in assay [7] is 106%; in assay [8], 99.2%.

As for `CCCOC(=O)n1cccc1`, the growth in [1] was 114%; in assay [2], 110%; in [3], 108%; in [4], 91.7%; in assay [5], 101%; in assay [7], 106%. Also, the growth was 105% in assay [8] and 102% in assay [9].

In the case of `COc1ccccc1CNCCCN1C(=O)c2ccc3c4c(ccc(c24)C1=O)C(=O)N(CCCNCCCCNCCCN)C3=O`, the growth in [1] was -27.1% (active); in assay [2] it was -9.27% (active); in assay [3], 4.19% (active); in assay [4] it was -73.8% (active); in [5], 9.93% (active); in assay [6] it was -2.75% (active). The growth is -96.8% (active) in assay [7], -25.1% (active) in assay [8] and 4.5% (active) in [9].

With `COc1ccc(-c2cnnn2-c2nonc2-n2cccc2)cc1OC`, the growth was -4.66% (active) in assay [1]; 52.2% in assay [2]; 66.5% in assay [3]; 90.6% in assay [4]; 61.8% in assay [5]; 62.4% in [6]. Besides, the growth in assay [7] was 30.2%; in assay [8], 82.5%.

As to `COC1=C(OC)C(=O)C(CCCCCCCCCC[P+](c2ccccc2)(c2ccccc2)c2ccccc2)=C(C)C1=O`, the growth was -27% (active) in assay [1]; -62.5% (active) in [2]; 3.19% (active) in assay [10]; 2.19% (active) in assay [4]; -40% (active) in [5]; -31.6% (active) in [6]. For the same compound, the values for the growth in assay [7], in assay [8] and in assay [9] were -34.2% (active), -58.9% (active) and 60.7%, respectively.

`CCc1cnc(=S)n(-c2ccccc2)c1`: the growth in [1] is 99.6%; in [3], 113%; in assay [10], 97.3%; in [4], 135%; in [5], 105%; in assay [6], 105%. Also, the figures for the growth in assay [7], in assay [8] and in assay [9] were 98.5%, 108% and 98.3%, respectively.

Take `CCCCNC(=O)Oc1ccc(/C(=C(\C)c2ccccc2)c2ccc(OCCN(CC)CC)cc2)cc1`: the growth in [1] is 14.5%; in assay [2], 49.8%; in [10] it was 77.7%; in assay [4], 79.7%; in assay [5], 74.5%; in assay [6], 77.2%. The growth in assay [7] is 75.1%; in assay [8], 39.8%; in [9], 84.4%.

Consider `O=C(CSc1nc2ccccc2[nH]1)c1ccc(N2CCOCC2)cc1`, for which the growth in [1] was 129%; in assay [3], 96%; in [10], 102%; in [4], 96.5%; in [5], 101%; in assay [6], 105%. Besides, the growth is 106% in assay [7], 99% in assay [8] and 91.9% in assay [9].

On to `CCN(CC)CCC(CNc1ccnc2cc(Cl)ccc12)c1ccc(Cl)cc1` (stereo not drawn), for which the growth is -13.2% (active) in [1]; -0.553% (active) in [2]; 22% in [10]; -12.9% (active) in [5]; 33.5% in [6]; 25% in assay [7]. Besides, the figures for the growth in [8] and in assay [9] were -66.8% (active) and 23.4%, respectively.

For `O=C(NCCNc1nccc(-n2ccc3cccnc32)n1)c1ccc(C(F)(F)F)cc1`, the growth was 105% in assay [1]; 103% in assay [3]; 106% in assay [10]; 100% in assay [4]; 99.7% in [5]; 103% in assay [6]. Also, the growth in [7] was 109%; in assay [8] it was 106%; in [9] it was 105%.

`NC(=N\N=C/c1ccc(O)cc1)/C(N)=N\N=C/c1ccc(O)cc1`: the growth in [1] is 33.7%; in [2], 65.3%; in [4] it was 74.4%; in assay [5], 82.6%; in assay [6], 79.4%; in assay [7], 92%. In addition, in assay [8], the growth is 99%.

With `FC(F)(F)c1cccc(-c2cn3c(ccc4ccccc43)n2)c1`, the growth was 95.1% in assay [1]; 94.8% in assay [3]; 102% in assay [10]; 97.7% in assay [4]; 85.7% in assay [5]; 81.5% in assay [6]. The growth in assay [7] is 97.2%; in [8], 104%; in assay [9], 92.6%.

`COc1ccc(/C=C2/C(=O)NC(SCC(=O)N3CCN(c4cc5c(cc4F)c(=O)c(C(=O)O)cn5C4CC4)CC3)=NC2N)cc1OC` (stereo not drawn): the growth is 108% in [1]; 106% in assay [3]; 104% in assay [10]; 107% in [4]; 121% in [5]; 107% in assay [6]. For the same compound, the growth in [7] was 107%; in assay [8], 105%; in assay [9], 104%.

With `C=C(C)[C@@H]1CC[C@]2(C(=O)O)CC[C@]3(C)[C@H](CC[C@@H]4[C@@]5(C)C[C@@H](CC#Cc6ccc(C(F)(F)F)cc6)[C@H](O)C(C)(C)[C@@H]5CC[C@]43C)[C@@H]12`, the growth in [1] is 15.6%; in [2], 9.12% (active); in assay [10] it was 52%; in assay [4], 1.55% (active); in assay [5], 36.2%; in assay [6] it was 19.5%. Further, the growth in assay [7] was -3.44% (active); in assay [8], 24.1%; in assay [9], 76.1%.

Source of the values: PubChem BioAssay (NCI).
